Nrf2 block – Nrf2 qHTS screen for inhibitors; A549 ARE-Fluc reporter, luciferase luminescence, 18-24 h; Potency, µM (highest dose often 46 µM), without a hit: at the highest dose activity change, negative = inhibition, most hits filed as inhibitors; 2.1% of 360,000 active; note: % is set by controls: 0 for no effect and ±100 for the full control effect; nearly all actives have a fitted effect of over 60% in size
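A549 ARE_Fluc cells, 5000/well, 5% FBS OPTI-MEM; compounds in dose-response, 18-24 h at 37 °C/5% CO2; CellTiter-Fluor viability read (Ex 405/Em 525), then BugLite luciferase luminescence = Nrf2 activity.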
Nrf2 ARE act – qHTS of Nrf2 Activators. AREc32 ARE-luciferase reporter (MCF7-derived line), luminescence, 24 h. Potency, µM (top dose mostly 46.1 µM), for inactives: top-dose activation, actives largely listed as activators. AID 624171, 2012. 0.31% of 410,000 active; note: % of control where 0% means no effect; nearly all actives have a fitted effect of over 65% in size
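Steps: seed AREc32_Fluc cells (1000/well, 5% FBS OPTI-MEM); incubate overnight at 37 deg C; add 23 nL compound; incubate 24 hr; add Steady-Glo; hold 30 min RT; read luminescence.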
TGFb SMAD3 inh – qHTS for Inhibitors of TGF-b; HepG2 CAGA-GFP TGF-b/SMAD3 reporter, GFP fluorescence, 18 h; TGF-beta stimulated, 500 pg/mL final; Potency, µM (series often up to 46.1 µM), inactives show at the highest dose activity, negative = inhibition, actives largely listed as inhibitors; 1.2% of 410,000 active; AID 588855, 2011; note: % is set by controls: 0 for no effect and ±100 for the full control effect; nearly all actives have a fitted effect of over 65% in size
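HEPG2 CAGA-GFP reporter cells (1000/well, DMEM with 1% FBS) received compounds, then recombinant TGF-beta at 500 pg/mL final for 18 hours at 37 degrees C. Per-cell GFP summed per well was normalised to unstimulated and stimulated DMSO controls before curve fitting.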
A549 viability – Nrf2 qHTS screen for inhibitors: counterscreen for cytotoxicity; A549 ARE-Fluc cells, CellTiter-Fluor viability, 18-24 h; Potency, µM (top dose mostly 46 µM), for the others: at the highest dose activity change, negative = cytotoxicity, usual class: inhibitors; 0.16% of 390,000 active; AID 504648, 2011; note: % is set by controls: 0 for no effect and ±100 for the full control effect
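A549 ARE_Fluc cells in 5% FBS OPTI-MEM were exposed to compounds in concentration-response for 18-24 h at 37 deg C. Viability was read by CellTiter-Fluor fluorescence (Ex 405/Em 525) after 30 min, before the luciferase read.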
HepG2 tox – qHTS for Inhibitors of TGF-b: Cytotox Counterscreen | HepG2 CAGA-GFP viability, ATP luminescence, 18 h | Potency, µM (series often up to 46.1 µM), without a hit: at the top dose activity change, negative = cytotoxicity, usual class: cytotoxic | 0.76% of 410,000 active | AID 588856, 2011
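CellTiter-Glo luminescence gave cytotoxicity after 18 hours at 37 degrees C. The cells were HepG2 CAGA-GFP in 1% FBS DMEM, stimulated with 500 pg/mL TGF-beta after compound addition. %Activity was normalised to no-cell wells (complete cell-killing) and DMSO (no toxicity), and curves were fitted and classified.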
* = called active by the depositor; [ ] = dose if it differs, or a comment. Sampled rows, rich in hits. Any-hit rate of the full collection: about 3.6%. Calls come from the whole dose curve; as a rule, active = well fitted curve in the direction sought with a large enough effect; inconclusive = small, poorly fitted or top-dose-only effect, or another doubt; inactive = no such curve, though single readings can be large; an effect the other way counts as inactive or inconclusive. Potency is the fitted concentration of half-maximal effect.

How did Cc1ccc(NS(=O)(=O)c2ccc(-c3cnc(C4CC4)o3)cc2)c(C)c1 do in these assays?
Nrf2 block: 0%; Nrf2 ARE act: 0%; TGFb SMAD3 inh: 13µM*; A549 viability: -4%; HepG2 tox: -68%

How did CCOC(=O)Cc1csc(NS(=O)(=O)c2ccc3ccccc3c2)n1 do in these assays?
Nrf2 block: 16%; Nrf2 ARE act: 0%; TGFb SMAD3 inh: 5%; A549 viability: -7%; HepG2 tox: 2%

What do the screens show for `O=S(=O)(N1CCOCC1)n1nnc2ccccc21`?
Nrf2 block: -14%; Nrf2 ARE act: 0%; TGFb SMAD3 inh: 0%; A549 viability: 0%; HepG2 tox: -17%

What do the screens show for `Cc1nn(Cc2c(F)c(F)c(F)c(F)c2F)c(C)c1NC(=O)c1ccnn1C`?
Nrf2 block: -13%; Nrf2 ARE act: 1%; TGFb SMAD3 inh: 0%; A549 viability: 5%; HepG2 tox: 0%

What do the screens show for `CNC(=O)CCn1nc(-c2ccc(C)cc2)c2ccccc2c1=O`?
Nrf2 block: -3%; Nrf2 ARE act: 0%; TGFb SMAD3 inh: inconclusive; A549 viability: -3%; HepG2 tox: -9%

What do the screens show for `Cc1cccc(OC(=O)c2cc(-c3ccc(C)c(C)c3)on2)c1`?
Nrf2 block: 20%; Nrf2 ARE act: -1%; TGFb SMAD3 inh: 0%; A549 viability: 5%; HepG2 tox: 5%

Results for CCCCn1c(=N)n(CCOc2ccccc2OC)c2ccccc21 ?
Nrf2 block: -27%; Nrf2 ARE act: 4%; TGFb SMAD3 inh: 10µM*; A549 viability: -10%; HepG2 tox: -59%

How did C[n+]1cc2c3c(ccc2c2ccc4cc5c(cc4c21)OCO5)OCO3 do in these assays?
Nrf2 block: inconclusive; TGFb SMAD3 inh: 1.4µM*; A549 viability: inconclusive; HepG2 tox: -105%

How did COC(=O)c1sc2cccc(F)c2c1S(=O)(=O)NCc1ccccc1Cl do in these assays?
Nrf2 block: 28%; Nrf2 ARE act: 13µM*; TGFb SMAD3 inh: inconclusive; A549 viability: -1%; HepG2 tox: -36%

Results for COc1ccc(-n2nc(C(=O)NCC(=O)N3CCCCC3)c3ccccc3c2=O)c(OC)c1 ?
Nrf2 block: inconclusive; Nrf2 ARE act: 2%; TGFb SMAD3 inh: 6%; A549 viability: 4%; HepG2 tox: 0%

How did C1CCC(OCCN2CCN(CCOC3CCCCC3)CC2)CC1 do in these assays?
Nrf2 block: 5%; Nrf2 ARE act: 2%; TGFb SMAD3 inh: -1%; A549 viability: -3%; HepG2 tox: -4%

What do the screens show for `C=COCCCNc1ncnc2sc(-c3ccccc3)cc12`?
Nrf2 block: 13µM*; Nrf2 ARE act: 0%; TGFb SMAD3 inh: inconclusive; A549 viability: -16%; HepG2 tox: -33%

How did CC1CC1C(=O)Nc1nc(-c2ccc(Cl)s2)cs1 (stereo unspecified) do in these assays?
Nrf2 block: 23µM*; Nrf2 ARE act: 5%; TGFb SMAD3 inh: inconclusive; A549 viability: 2%; HepG2 tox: -4%

Results for CCCn1c(N2CCN(C)CC2)nc2c1c(=O)[nH]c(=O)n2C ?
Nrf2 block: -5%; Nrf2 ARE act: 0%; TGFb SMAD3 inh: -2%; A549 viability: -4%; HepG2 tox: -1%

What do the screens show for `COc1ccc(C(=O)C(CN2CCCC2)c2ccccc2)cc1` (stereo unspecified)?
Nrf2 block: -13%; Nrf2 ARE act: inconclusive; TGFb SMAD3 inh: 11µM*; A549 viability: -6%; HepG2 tox: 32µM*

Results for O=C(c1cnn2c(C(F)F)cc(-c3ccccc3)nc12)N1CCc2ccccc2C1 ?
Nrf2 block: 23µM*; Nrf2 ARE act: 0%; TGFb SMAD3 inh: -30%; A549 viability: inconclusive; HepG2 tox: 0%

How did Cn1c(=O)c2c(nc(NCc3ccccc3)n2CCCc2ccccc2)n(C)c1=O do in these assays?
Nrf2 block: inconclusive; Nrf2 ARE act: 0%; TGFb SMAD3 inh: inconclusive; A549 viability: -4%; HepG2 tox: -17%

What do the screens show for `O=C(CN1CCOCC1)Nc1ccccc1C(=O)Nc1ccccc1`?
Nrf2 block: -1%; Nrf2 ARE act: 2%; TGFb SMAD3 inh: 18%; A549 viability: -5%; HepG2 tox: -2%

Results for COC(=O)Nc1ccc(S(=O)(=O)N2CCC(C(=O)N(C)C3CCCCC3)CC2)cc1 ?
Nrf2 block: -11%; Nrf2 ARE act: 0%; TGFb SMAD3 inh: -36%; A549 viability: -14%; HepG2 tox: 0%

What do the screens show for `CCOc1ccc2[nH]cc(C(=O)NCc3ccccc3)c(=O)c2c1`?
Nrf2 block: 13µM*; Nrf2 ARE act: 0%; TGFb SMAD3 inh: inconclusive; A549 viability: -12%; HepG2 tox: -40%

How did COc1ccccc1N1CCN(C(=O)c2sc3nc(C)nc(N4CCN(c5ccccn5)CC4)c3c2C)CC1 do in these assays?
Nrf2 block: 15µM*; Nrf2 ARE act: 2%; TGFb SMAD3 inh: -19%; A549 viability: -23%; HepG2 tox: -16%

How did Cc1cccc(C)c1OC1(c2ccccc2)OC(=O)c2ccccc21 (stereo unspecified) do in these assays?
Nrf2 block: inconclusive; Nrf2 ARE act: -1%; TGFb SMAD3 inh: -8%; A549 viability: inconclusive; HepG2 tox: 9%

Results for O=C(NC1CC1)c1cccc(NC(=O)C2CCC2)c1 ?
Nrf2 block: 0%; Nrf2 ARE act: 0%; TGFb SMAD3 inh: 2%; A549 viability: -3%; HepG2 tox: -3%

What do the screens show for `CC(C)CC(=O)/C=C/n1c(=S)oc2ccccc21`?
Nrf2 block: 20%; Nrf2 ARE act: 11µM*; TGFb SMAD3 inh: -27%; A549 viability: -5%; HepG2 tox: -45%

Results for Cc1cccc(-n2ncc3c2CCCC3NC(=O)CCc2cccnc2)c1C (stereo unspecified) ?
Nrf2 block: 7.3µM*; Nrf2 ARE act: -1%; TGFb SMAD3 inh: -17%; A549 viability: -4%; HepG2 tox: 4%

Results for C/C(=N\NC(=O)c1ccc(CN(C)S(=O)(=O)c2ccc(C)cc2)cc1)c1ccc(OC(F)F)cc1 ?
Nrf2 block: 5.2µM*; Nrf2 ARE act: 0%; TGFb SMAD3 inh: inconclusive; A549 viability: -18%; HepG2 tox: 1%

How did CN(c1ccccc1)S(=O)(=O)c1ccc(C(=O)Nc2nnc(C3CC3)o2)cc1 do in these assays?
Nrf2 block: 23%; Nrf2 ARE act: -1%; TGFb SMAD3 inh: 1%; A549 viability: inconclusive; HepG2 tox: -14%

Results for CCCC(=O)N(CCc1ccc(OC)cc1)Cc1nc2ccccc2c(=O)[nH]1 ?
Nrf2 block: 23µM*; Nrf2 ARE act: -1%; TGFb SMAD3 inh: -6%; A549 viability: -8%; HepG2 tox: -23%

How did Cc1cccc(NC(=O)c2cccnc2)c1 do in these assays?
Nrf2 block: 15%; Nrf2 ARE act: -1%; TGFb SMAD3 inh: -9%; A549 viability: -2%; HepG2 tox: -11%
